Data published in PubChem BioAssay (NCATS).
Inconclusive results are not listed. The source made the active and inactive calls. Calls follow the shape of the dose curve; as a rule, active = well fitted curve in the direction sought with a large enough effect; inconclusive = small, poorly fitted or top-dose-only effect, or another doubt; inactive = no such curve, though single readings can be large; an effect the other way counts as inactive or inconclusive.

What was measured:
JEG-3 = assay: Primary qHTS to identify gynecologic anti-cancer compounds using libraries of approved drugs and bioactive compounds (AID 1345084); details: Gynecologic cancer cell panel viability, ATPlite luminescence, 48 h; series mostly up to 57.5 µM; also: nearly all actives have a fitted effect of over 55% in size
Procedure, shortened: (§1)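 Five-point cytotoxicity, 48 h drug exposure at 37 C, 5% CO2, on cells seeded 16 h beforehand. ATP content read by ATPlite luminescence.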

OV90 = assay: as above; details: Gynecologic cancer cell panel viability, ATPlite luminescence, 48 h; series mostly up to 57.5 µM
Procedure, shortened: as §1

PA-1 = assay: as above; details: Gynecologic cancer cell panel viability, ATPlite luminescence, 48 h; series mostly up to 57.5 µM
Procedure, shortened: as §1

Tov-21-G = assay: as above; details: Gynecologic cancer cell panel viability, ATPlite luminescence, 48 h; series mostly up to 57.5 µM
Procedure, shortened: as §1

Tov112D = assay: as above; details: Gynecologic cancer cell panel viability, ATPlite luminescence, 48 h; series mostly up to 57.5 µM
Procedure, shortened: as §1

[1] = qHTS assay to identify inhibitors of the type 1 interferon - major histocompatibility complex class I in skeletal muscle: Counter screen cell viability and HiBit confirmation (AID 1347412); details: iHSKM muscle cells + IFN-b, HiBiT or CellTiter-Glo, 24 h; for Potency: HiBiT; for activity change, negative = inhibition: Viability, at 45.9 µM (top of the series); as to all read-outs here: nearly all actives have a fitted effect of over 60% in size
Procedure, shortened: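 Human myoblast knock-in line, 4.0 ng/ml IFN-beta stimulation, 24 h compound treatment. Endpoints: HiBiT lytic luminescence (HLA-B level) and CellTiter Glo (ATP). Dosing 12 concentrations, 3-fold steps, 46 uM highest final.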

SKOV3 = assay: Primary qHTS to identify gynecologic anti-cancer compounds using libraries of approved drugs and bioactive compounds (AID 1345084); details: Gynecologic cancer cell panel viability, ATPlite luminescence, 48 h; series mostly up to 57.5 µM; also: nearly all actives have a fitted effect of over 55% in size
Procedure, shortened: as §1
% is scaled to controls: 0 for no effect and ±100 for the full control effect; potency is read from the fitted curve at half-maximal effect.

CC(Nc1ncnc2nc[nH]c12)c1cc2cccc(Cl)c2c(=O)n1-c1ccccc1 (stereo not given)
inactive: Potency (JEG-3) | Potency (OV90) | Potency (PA-1) | Potency (Tov-21-G) | Potency (Tov112D)

CCC(=O)O[C@H]1C(C)(C)[C@H]([C@@H](O)C(=O)OC)[C@]2(C)C(=O)[C@@]1(O)[C@H]1O[C@]13C1CC(=O)O[C@@H](c4ccoc4)[C@]1(C)CCC32 (stereo not given in full)
inactive: Potency (JEG-3) | Potency (OV90) | Potency (PA-1) | Potency (Tov-21-G) | Potency (Tov112D)

Cc1ccc(NC(=O)Nc2cc(C(F)(F)F)ccc2F)cc1Nc1ccc2c(c1)NC(=O)/C2=C\c1ccc[nH]1
active: Potency [1] 31.3 µM
inactive: Potency (JEG-3) | Potency (OV90) | Potency (PA-1) | Potency (Tov-21-G) | Potency (Tov112D) | activity change, negative = inhibition [1] -28%

CC#CC(=O)N1CCC[C@H]1c1nc(-c2ccc(C(=O)Nc3ccccn3)cc2)c2c(N)nccn12
inactive: Potency (JEG-3) | Potency (OV90) | Potency (PA-1) | Potency (Tov-21-G) | Potency (Tov112D)

CC1(C)CC[C@]2(C(=O)O)CC[C@]3(C)C(=CCC4[C@@]5(C)C[C@@H](O)[C@H](O)C(C)(C)C5CC[C@]43C)C2C1 (stereo not given in full)
inactive: Potency (JEG-3) | Potency (OV90) | Potency (PA-1) | Potency (Tov-21-G) | Potency (Tov112D)

COC(=O)C(C)C1CCC2(C)C(=O)C=CC(C)(O)C2C1O (stereo not given)
inactive: Potency (JEG-3) | Potency (OV90) | Potency (PA-1) | Potency (Tov-21-G) | Potency (Tov112D)

CC(C)(C)OC(=O)N1CCC(OCc2nc(-c3ccncc3)no2)CC1
inactive: Potency (JEG-3) | Potency (OV90) | Potency (PA-1) | Potency (Tov112D)

CC(O)/C=C/C1C(C)C(O[C@@H]2O[C@H](CO)[C@@H](O)[C@H](O)[C@H]2O)C(O)CC1(C)C (stereo not given in full)
inactive: Potency (JEG-3) | Potency (OV90) | Potency (PA-1) | Potency (Tov-21-G) | Potency (Tov112D)

CC(NC(=O)CCc1nc2ccccc2c(=O)[nH]1)c1ccccc1 (stereo not given)
inactive: Potency (JEG-3) | Potency (OV90) | Potency (PA-1) | Potency (Tov-21-G) | Potency (Tov112D)

Cc1cc(C(=O)N2Cc3cnn(C)c3Nc3ccccc32)ccc1CNC(=O)N1CCC[C@H]1C(=S)N1CCCN(C)CC1
inactive: Potency (JEG-3) | Potency (OV90) | Potency (PA-1) | Potency (Tov-21-G) | Potency (Tov112D)

CC(=O)O[C@@H]1[C@@H](O)[C@H](O[C@H]2CC[C@]34C[C@]35CC[C@]3(C)[C@@H]([C@@]6(C)CC[C@@H](C(C)(C)O)O6)[C@@H](O)C[C@@]3(C)[C@@H]5C[C@H](O[C@@H]3O[C@H](CO)[C@@H](O)[C@H](O)[C@H]3O)[C@H]4C2(C)C)OC[C@H]1O
inactive: Potency (JEG-3) | Potency (OV90) | Potency (PA-1) | Potency (Tov-21-G) | Potency (Tov112D)

C=CC1C(OC2OC(CO)C(O)C(O)C2O)OC=C(C(=O)OC)C1CC(=O)OCC1C(C)C(O)CC1C(CO)COC(=O)CC1C(C(=O)O)=COC(OC2OC(CO)C(O)C(O)C2O)/C1=C\C (stereo not given)
inactive: activity change, negative = cytotoxicity (JEG-3) 0.819% [at 11.6 µM] | activity change, negative = cytotoxicity (OV90) 16.4% [at 11.6 µM] | activity change, negative = cytotoxicity (PA-1) -12.5% [at 11.6 µM] | activity change, negative = cytotoxicity (Tov-21-G) -4.06% [at 11.6 µM] | activity change, negative = cytotoxicity (Tov112D) -1.58% [at 11.6 µM]

O=C(Nc1c(-c2cccs2)nc2ccccn12)c1ccc(Cl)cc1
inactive: Potency (JEG-3) | Potency (OV90) | Potency (PA-1) | Potency (Tov112D)

COCCN1CCN(Cc2ccc(-c3n[nH]c4c3C(=O)c3c(NC(=O)NN5CCOCC5)cccc3-4)cc2)CC1
active: Potency (PA-1) 0.251 µM | Potency (Tov-21-G) 0.282 µM | Potency (Tov112D) 0.316 µM | Potency [1] 0.0701 µM
inactive: Potency (JEG-3) | Potency (OV90) | activity change, negative = inhibition [1] 44.8%

COc1ccc(CN2C(=O)C(=O)c3cc(S(=O)(=O)N4CCC[C@H]4COc4cccnc4)ccc32)cc1
inactive: Potency (JEG-3) | Potency (OV90) | Potency (PA-1) | Potency (Tov-21-G) | Potency (Tov112D)

CC1(C)CCC[C@@]2(C)C1[C@H](OC(=O)/C=C/C=C/C(=O)O)C=C1COC(=O)[C@@]12O (stereo not given in full)
inactive: Potency (JEG-3) | Potency (OV90) | Potency (SKOV3) | Potency (Tov-21-G) | Potency (Tov112D)

CNC(C)C(=O)NC(C(=O)N1CCCC1c1nc(C(=O)c2ccc(F)cc2)cs1)C1CCCCC1 (stereo not given)
inactive: Potency (JEG-3) | Potency (OV90) | Potency (PA-1) | Potency (Tov112D)

CC(=O)OC1C(O)CC2(C)C(CCC(C)C23Cc2c(O)cc(CO)c(C=O)c2O3)C1(C)C (stereo not given)
inactive: Potency (JEG-3) | Potency (OV90) | Potency (SKOV3) | Potency (Tov-21-G) | Potency (Tov112D)

O=C1NC2CCc3nc4ccccc4c(=O)n3C2=Nc2ccccc21 (stereo not given)
inactive: Potency (JEG-3) | Potency (OV90) | Potency (SKOV3) | Potency (Tov-21-G) | Potency (Tov112D)

Cc1ccc(NC(=O)c2ccc(CN3CC[C@H](N(C)C)C3)c(C(F)(F)F)c2)cc1Nc1nccc(-c2cncnc2)n1
active: Potency (OV90) 5.01 µM
inactive: Potency (JEG-3) | Potency (SKOV3) | Potency (Tov-21-G) | Potency (Tov112D)

CN(C)c1nc(NC2CCC(NCCc3ccc(Br)cc3OC(F)(F)F)CC2)nc2ccccc12 (stereo not given)
active: Potency (JEG-3) 20 µM | Potency (OV90) 14.1 µM | Potency (SKOV3) 14.1 µM

CC(C)c1nnc(-c2ccc(-c3ccccc3)nc2)n1-c1cccc2nonc12
inactive: Potency (JEG-3) | Potency (OV90) | Potency (PA-1) | Potency (Tov112D)

O=C(NCc1ccc(F)cc1)C(=O)c1c[nH]c2ccccc12
inactive: Potency (JEG-3) | Potency (OV90) | Potency (SKOV3) | Potency (Tov-21-G) | Potency (Tov112D)

NC(=O)c1cccc2cn(-c3ccc(C4CCCNC4)cc3)nc12 (stereo not given)
inactive: Potency (JEG-3) | Potency (OV90) | Potency (SKOV3) | Potency (Tov-21-G)

CC(=O)C1=C(C)N(c2cccc(C(F)(F)F)c2)C(=O)N[C@H]1c1ccc(C#N)nc1
inactive: activity change, negative = cytotoxicity (JEG-3) -3.38% [at 11.6 µM] | activity change, negative = cytotoxicity (OV90) 5.76% [at 11.6 µM] | activity change, negative = cytotoxicity (SKOV3) 12.1% [at 11.6 µM] | activity change, negative = cytotoxicity (Tov-21-G) 3.34% [at 11.6 µM] | activity change, negative = cytotoxicity (Tov112D) -8.52% [at 11.6 µM]

OC[C@H]1O[C@@H](O[C@H]2[C@H](OCCc3ccccc3)O[C@H](CO)[C@@H](O)[C@@H]2O)[C@H](O)[C@@H](O)[C@@H]1O
inactive: Potency (JEG-3) | Potency (OV90) | Potency (SKOV3) | Potency (Tov-21-G) | Potency (Tov112D)

COc1cc2oc(-c3ccc(O)cc3O)cc2c(OC)c1CC=C(C)C
inactive: Potency (JEG-3) | Potency (OV90) | Potency (SKOV3) | Potency (Tov-21-G) | Potency (Tov112D)

CC1(C)CC[C@]2(C(=O)O)CC[C@]3(C)C(=CCC4[C@@]5(C)CC[C@H](O[C@@H]6O[C@H](C(=O)O)[C@@H](O[C@@H]7OC[C@@H](O)[C@H](O)[C@H]7O)[C@H](O)[C@H]6O)C(C)(C)C5CC[C@]43C)C2C1O (stereo not given in full)
inactive: Potency (JEG-3) | Potency (OV90) | Potency (SKOV3) | Potency (Tov-21-G) | Potency (Tov112D)

C[C@@H]1CCC2C(C)(C)[C@H](O)CC[C@]2(C)[C@@]12Cc1c(O)cc3c(c1O2)CN([C@@H](CCC(=O)O)C(=O)O)C3=O (stereo not given in full)
inactive: Potency (JEG-3) | Potency (OV90) | Potency (SKOV3) | Potency (Tov-21-G) | Potency (Tov112D)

C1CCC[C@H]2CCCN3CC[C@@H](CCCCCC[C@@H]4CCCN5CC[C@@H](CC1)O[C@@H]45)O[C@@H]23
inactive: activity change, negative = cytotoxicity (JEG-3) -9.47% [at 0.155 µM] | activity change, negative = cytotoxicity (OV90) -15.5% [at 0.155 µM] | activity change, negative = cytotoxicity (SKOV3) 0.0209% [at 0.155 µM] | activity change, negative = cytotoxicity (Tov-21-G) 5.89% [at 0.155 µM] | activity change, negative = cytotoxicity (Tov112D) 2.94% [at 0.155 µM]

NCc1ccc(Nc2ncc(F)c(Nc3ccccc3)n2)cc1
inactive: Potency (JEG-3) | Potency (OV90) | Potency (Tov112D)
active: Potency (PA-1) 12.6 µM

C=C1[C@@H]2CC[C@@H]3[C@@](CCC4C(C(=O)O)(C(=O)O)C[C@@H](O[C@@H]5O[C@H](CO)[C@@H](O)[C@H](O)[C@H]5OC(=O)CC(C)C)C[C@]43C)(C2)[C@H]1O (stereo not given in full)
inactive: Potency (JEG-3) | Potency (OV90) | Potency (SKOV3) | Potency (Tov-21-G) | Potency (Tov112D)

CC(C)[C@@H](CS(=O)(=O)C(C)C)N1C(=O)[C@@](C)(CC(=O)O)C[C@H](c2cccc(Cl)c2)[C@H]1c1ccc(Cl)cc1
inactive: Potency (JEG-3) | Potency (OV90) | Potency (Tov112D)
active: Potency (PA-1) 4.47 µM

CC(=O)OC1/C(C)=C/C(=O)C(OC(C)=O)C(C)(C)/C=C/C(C)C(=O)C2(OC(C)=O)CC(C)C(OC(=O)c3ccccc3)C12 (stereo not given)
inactive: Potency (JEG-3) | Potency (OV90) | Potency (SKOV3) | Potency (Tov-21-G) | Potency (Tov112D)

CC(=O)O[C@@H]1[C@@H](OC(=O)/C=C/c2ccccc2)[C@@H](OC(C)=O)[C@H](O[C@H]2[C@@H]3C=CO[C@@H](O[C@@H]4O[C@H](CO)[C@@H](O)[C@H](O)[C@H]4O)[C@@H]3[C@@]3(CO)O[C@@H]23)O[C@H]1C
inactive: Potency (JEG-3) | Potency (OV90) | Potency (SKOV3) | Potency (Tov-21-G) | Potency (Tov112D)

CC(CCC1(O)OC2CC3C4CCC5CC(O[C@@H]6O[C@H](CO)[C@@H](O)[C@H](O)[C@H]6O[C@@H]6O[C@@H](C)[C@H](O)[C@@H](O)[C@H]6O)C(O)CC5(C)C4CCC3(C)C2C1C)CO[C@@H]1O[C@H](CO)[C@@H](O)[C@H](O)[C@H]1O (stereo not given in full)
inactive: activity change, negative = cytotoxicity (JEG-3) -0.873% [at 11.6 µM] | activity change, negative = cytotoxicity (OV90) 22.7% [at 11.6 µM] | activity change, negative = cytotoxicity (SKOV3) 3.64% [at 11.6 µM] | activity change, negative = cytotoxicity (Tov-21-G) 6.58% [at 11.6 µM] | activity change, negative = cytotoxicity (Tov112D) 18.3% [at 11.6 µM]
